VP16 counter: inhibits Gal4-VP16 luciferase reporter, ROR gamma counter-screen | AID 2546 | Potency, µM (doses to about 53.6 µM), inactives show at the top dose activity, negative = inhibition, hits mostly inhibitors | Drosophila S2 Gal4-VP16 UAS-luciferase, luminescence, 20 h | 3.5% of 310,000 active;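 also: Gal4-VP16 expression switched on by copper sulfate through the metallothionein promoter; nearly all actives have a fitted effect of over 50% in size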
Luc counter: Kinase-Glo luciferase inhibition (counter-screen). Kinase-Glo luciferase, ATP luminescence, 8 min. Potency, µM (titrated, usually from 38.3 µM), for the others: at the top dose activity change, negative = inhibition, actives largely listed as inhibitors. 0.28% of 200,000 active. AID 1379; also: nearly all actives have a fitted effect of over 60% in size
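Luminescence was the read-out, taken after 8-minute incubation at ambient temperature. Luciferase turned over luciferin with 10 uM ATP in imidazole pH 7.2 buffer containing KCl, MgCl2, Tween 20 and BSA.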
RORgamma inh: blocks mouse ROR gamma transcriptional activity; P51450; 5.4% of 310,000 active; Drosophila S2 Gal4-RORgamma UAS-luciferase reporter, 20 h; AID 2551; Potency, µM (series often up to 53.6 µM), inactives show at the highest dose activity change, negative = inhibition, hits mostly inhibitors; also: nearly all actives have a fitted effect of over 60% in size
Target sequence (P51450 whole entry, looked up, the tested form may be a part): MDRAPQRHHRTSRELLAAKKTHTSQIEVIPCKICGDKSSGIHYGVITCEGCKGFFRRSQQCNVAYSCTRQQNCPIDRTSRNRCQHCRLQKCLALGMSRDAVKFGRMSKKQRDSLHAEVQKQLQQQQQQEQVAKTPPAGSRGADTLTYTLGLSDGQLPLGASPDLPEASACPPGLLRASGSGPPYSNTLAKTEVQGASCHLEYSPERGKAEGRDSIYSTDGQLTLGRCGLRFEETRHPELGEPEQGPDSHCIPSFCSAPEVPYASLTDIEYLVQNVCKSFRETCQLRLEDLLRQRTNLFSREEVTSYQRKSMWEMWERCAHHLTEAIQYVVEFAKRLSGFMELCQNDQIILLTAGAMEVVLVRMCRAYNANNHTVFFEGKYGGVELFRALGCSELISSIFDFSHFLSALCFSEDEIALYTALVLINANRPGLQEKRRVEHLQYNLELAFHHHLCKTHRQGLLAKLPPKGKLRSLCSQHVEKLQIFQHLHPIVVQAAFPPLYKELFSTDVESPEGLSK
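Schneider cells (Drosophila), stable Gal4 DBD–ROR gamma + UAS-luc; 1 hr cmpd preincubation; Cu2+ induction 700 uM final; 20 hr ambient; luminescence.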
An asterisk follows results filed as active; ? = inconclusive; · = no result shown; [ ] = another dose, or the depositor's remark. Shown are actives, neighbours in structure and some others; about 6.2% of the full set was active somewhere. Calls follow the shape of the dose curve; as a rule, active = well fitted curve in the direction sought with a large enough effect; inconclusive = small, poorly fitted or top-dose-only effect, or another doubt; inactive = no such curve, though single readings can be large; an effect the other way counts as inactive or inconclusive. % is scaled to controls: 0 for no effect and ±100 for the full control effect; potency is read from the fitted curve at half-maximal effect.

SMILES	VP16 counter	Luc counter	RORgamma inh
CN(Cc1cccc(Cl)c1)C(=O)C1CCC(=O)N(C2CC2)C1 (stereo not given)	5%	·	11%
COc1ccccc1-c1nnc(NC(=O)c2ccc(S(=O)(=O)N3CCCC3)cc2)o1	0.89µM*	·	0.71µM*
CCn1c(SC(=O)NC2CCCCC2)nnc1-c1cccs1	?	5%	7.9µM*
O=C(NC1CC1)c1cc2ccccc2o1	3%	·	0%
Cc1cc(C)nc(/N=C(\N)N(Cc2ccccc2)Cc2ccccc2)n1	-9%	1%	11µM*
CCc1cccc(C)c1NC(=O)C1CCN(c2nn3c(=O)cc(C)nc3s2)CC1	1%	·	-13%
CN1CCN(c2ncc3nc(-c4ccc(F)cc4)c(=O)n(C4CC4)c3n2)CC1	-2%	·	-24%
C=C1CC2C(=O)N(Cc3ccccc3)C(C(=O)OCC)(C(=O)OCC)C1N2C(=O)OC(C)(C)C (stereo not given)	-21%	·	27%
CCOC(=O)CC1CCCCN1C(=O)c1cc(COc2cccc3cnccc23)on1 (stereo not given)	4µM*	·	?
COC(=O)c1ccc(CSc2ccc3nnc(-c4ccccn4)n3n2)o1	?	0%	11µM*
C=CCNC(=S)Nc1nc2c(cc1C(=O)OCC)CCCC2	8.9µM*	-4%	4µM*
CN(C)c1ccc(NC(=O)CCN2CCN(c3ccccn3)CC2)cc1	-7%	·	-20%
CCC(=O)NCc1nc2ccccc2n1Cc1ccccc1F	1%	0%	-1%
COCCn1c(-c2ccccc2)nc2ccccc21	-6%	-18%	?
O=C(NC(=S)Nc1ccc(Br)cc1)C1CCC1	7.9µM*	·	6.3µM*
Cc1ccc(CC2S/C(=N/c3ccccn3)NC2=O)cc1 (stereo not given)	3.5µM*	0%	2.8µM*
O=C1NC(c2ccc(Cl)cc2)Nc2ccccc21 (stereo not given)	4%	0%	?
COc1ccc(C(=O)CCN2CCN(c3ccccc3OC)CC2)cc1	2.8µM*	0%	19%
CC1(C)CC(=O)C2=C(C1)N(c1ccc(F)cc1)C(=O)C2(NC(=O)c1ccccc1F)C(F)(F)F (stereo not given)	2%	0%	-1%
Cn1cc(Br)c(C(=O)n2cc(Br)cn2)n1	-7%	-4%	33%
Cc1cc(C(=O)COC(=O)c2ccc3c(c2)OCO3)c(C)n1CC1CCCO1 (stereo not given)	5%	-9%	-15%
CC(C)c1ccc(N2C(=O)CC(Sc3nc4ccccc4o3)C2=O)cc1 (stereo not given)	4µM*	-6%	5µM*
CCOC(=O)CNC(=O)O[C@H]1C(=O)c2cc(OC)ccc2O[C@@H]1c1ccc(OC)c(Br)c1	-3%	1%	0%
COc1cc(CNn2c(C)n[nH]c2=S)cc(Br)c1OCc1ccc(F)cc1	-2%	-1%	10µM*
CCOc1ccc2nc(NC(=S)N(C)C)sc2c1	1.8µM*	-1%	1µM*
SMILES	VP16 counter	Luc counter	RORgamma inh
CCCn1c(-c2cccnc2Cl)nc2cc(Cl)c(Cl)cc21	12%	3%	-13%
COc1cccc(O)c1CN1CCC(Oc2ccc(C(=O)NCc3ccccn3)cc2)CC1	-11%	·	-22%
COCCCNc1nc2nonc2nc1N1CCC(C(C)N2CCOCC2)CC1 (stereo not given)	14%	-2%	0%
CCC(=O)Nc1cccc(NC(=S)NC(=O)c2ccc(C)cc2)c1	7%	5%	-11%
CC(=O)OC1CC(C)OC(C)O1 (stereo not given)	-3%	·	4%
CC(C)C1CCC(C(=O)NC(Cc2ccccc2)C(=O)O)CC1 (stereo not given)	-5%	-1%	33%
Cc1ccc(-c2nn(-c3ccccc3)cc2/C=N/NC(=O)CSc2nnc(C)n2-c2ccccc2)cc1	?	-1%	?
COc1ccccc1OCc1nc(-c2cccc([N+](=O)[O-])c2)no1	-9%	0%	27%
COc1cc(NC(=O)c2ccccc2Cl)c(OC)cc1NC(=O)CN1CCOCC1	-9%	1%	42%
O=C(C1=C[C@H](c2ccc3c(c2)OCO3)C[C@H](OCc2ccc(CO)cc2)O1)N1CCCCCCC1	-29%	·	14µM*
CCOc1ccccc1NC(=O)CCCN1C(=S)NC(C)(C)CC1C (stereo not given)	?	-2%	14µM*
CCCCNS(=O)(=O)c1ccc2nc(SCC(N)=O)[nH]c2c1	-3%	·	18%
COc1cccc(C(=O)N/N=C(/CCC(=O)O)c2ccccc2)c1	25%	-2%	?
CCOC(=O)N1CCN(C(=O)c2cn(C)c3ccc(S(=O)(=O)N4CCC(C)CC4)cc3c2=O)CC1	-5%	9%	41%
CN(C)CCCn1c(=S)[nH]c2ccccc2c1=O	-7%	5%	-29%
CC(=O)NC(Cc1ccc(C(C)C)cc1)C(=O)NC1CCN(C(=O)c2cccc(C)c2)CC1 (stereo not given)	-6%	-1%	2%
COc1ccccc1-c1nc(NCCN2CCOCC2)c2ccccc2n1	-14%	·	-30%
COc1ccccc1/C=N/Nc1cc(C)nc2ccc(C)cc12	-1%	·	13%[1.91 µM]
Cc1ccc(/C=N/NC(=O)c2ccc3ccccc3c2)s1	5µM*	·	3.5µM*
CCOC(=O)C(CCCCC(NC(C)=O)(C(=O)OCC)C(=O)OCC)(NC(C)=O)C(=O)OCC	-3%	·	0%
Nc1ccccc1Oc1ccccc1	-11%	·	-2%
O=[N+]([O-])c1cccc(/C=N\Nc2ccc3ccccc3n2)c1O	·	-23%[7.66 µM]	·
CC1=C(/C=C/C(C)=C\C=C\C(C)=C\C(=O)O)C(C)(C)CCC1	5%	-1%[39.9 µM]	?
CCOc1ccc(NC(=S)Nc2cc(C)[nH]n2)cc1	7.1µM*	0%	3.2µM*
COc1c2c(cc3c1C(CC(=O)c1c(O)c(OC)c4occc4c1OC)[N+](C)(C)CC3)OCO2 (stereo not given)	-15%	1%	4%
SMILES	VP16 counter	Luc counter	RORgamma inh
[O-][n+]1c(CN2CCCCC2)nc2cccc3c2c1-c1ccccc1-3	·	-7%[7.66 µM]	·
Nc1cc(-c2ccc(OC(F)(F)F)cc2)nn1-c1ccc(Cl)c(Cl)c1	7%	·	35%
Cc1ccc(C(=O)N/N=C2\CC3CC=CC23)c(C)c1 (stereo not given)	1%	1%	-27%
CCOC(=O)c1ccc(NC(=O)c2nc[nH]c2C(=O)N2CCc3ccccc3C2)cc1	?	·	3.5µM*
N#CCCCS(=O)(=O)c1nnnn1C1CCCCC1	-8%	1%	16%
COc1cc(C(=O)Oc2ccc3c(OC)c4ccoc4nc3c2OC)cc(OC)c1OC	3%	0%	0%
Oc1c(C=C2N=c3ccccc3=N2)sc(=S)n1-c1ccc(F)cc1	13µM*	-1%	?
CCCCOc1cccc(C(=O)NC(=S)Nc2cccc(C(F)(F)F)c2)c1	2.8µM*	-4%	4.5µM*
CCn1cc(C(=O)NCCCOC(C)C)c(=O)c2cc(S(=O)(=O)N3CCC(C)CC3)ccc21	-6%	·	6%
O=C(O)c1ccc(/C=N/NC(=O)c2cc(-c3ccc4c5c(cccc35)CC4)n[nH]2)cc1	-3%	0%	34%
O=C(Cc1c(O)c2ccccc2oc1=O)c1ccc(C(F)(F)F)cc1	3%	·	4%

Screening results: PubChem, National Center for Advancing Translational Sciences (NCATS)
